Spn DPM-DC inh = S. pneumoniae DPM-DC inhibitors, primary screen, biochemical, PK/LDH-coupled NADH fluorescence | diphosphomevalonate decarboxylase (Streptococcus pneumoniae D39) | purified DPM-DC | calls only at 10 µM | 0.49% of 65,000 active | AID 556, 2006;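 active = the 320 compounds with the highest percent inhibition in the single-dose primary screen, excluding strongly autofluorescent ones, cut at about 32% in these data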;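 also: kinetic rate of NADH fluorescence loss reporting ADP formed by the decarboxylase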
NADH coupling = inhibitors of PK/LDH coupling enzymes, profiling panel, artefact control, biochemical, MLSMR library. coupled PK/LDH NADH assays, four targets. IC50, µM (top dose mostly 10 µM), inactives show at the top dose inhibition. 0.02% of 65,000 active. AID 774, 2007;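 active = single-dose screening hits from any of four coupled enzyme assays that gave an IC50 when retested across doses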;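 also: the DPM-DC format reads NADH fluorescence rather than 340 nm absorbance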
Fluor 339 460 = intrinsic fluorescence of library compounds, ex339/em460 – biochemical, MLSMR library, data from DPM-DC assay, artefact control, profiling panel. 5.5% of 65,000 active. fluorescence fold increase at 10 µM. compound autofluorescence, ex339/em460 nm, NADH buffer; stronger effect = higher value; 1 = no-compound wells, NADH background. AID 709, 2007;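 active = at 10 µM, mean starting fluorescence two-fold or more over control wells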;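 also: signal is the first read of a kinetic run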
PMK inhibit = S. pneumoniae PMK inhibitors, primary screen, biochemical, mevalonate pathway, pilot trial included; 0.49% of 65,000 active; inhibition, % at 10 µM; phosphomevalonate kinase (Streptococcus pneumoniae D39); purified PMK, PK/LDH-coupled NADH absorbance 340 nm; AID 539, 2006;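 active = top-ranked compounds by inhibition in the single 10 µM screen, taking a fixed number of the strongest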;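 also: 0% = full reaction with DMSO carrier and 100% = background rate without enzyme reaction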
Spn MK inh = S. pneumoniae MK inhibitors, primary screen, biochemical, PK/LDH-coupled NADH absorbance. purified MK, PK/LDH-coupled NADH absorbance 340 nm. inhibition, % at 10 µM. 0.48% of 65,000 active. AID 555, 2006;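 active = ranked among the strongest by inhibition in the single 10 µM screen, a fixed top-ranked set picked for dose follow-up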
A340 absorber = compound light absorbance at 340 nm, profiling panel, artefact control, biochemical, MLSMR library, data from PS, PMK, MK assays; fold change at 10 µM; 65,000 tested, under 10 active; compound absorbance at 340 nm, fold over control;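 active = at 10 µM dose, initial 340 nm absorbance at least 2 fold that of control wells; inactive = change under 2 fold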;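 also: initial absorbance extrapolated from kinetic A340 decline of NADH oxidation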
* marks the source's active call; other numbers are inactive results. Sampled rows, rich in hits. Any-hit rate of the full collection: about 6.8%.

What do the screens show for `c1ccc2c(c1)NC1(CCCCC1)n1c-2nc2ccccc21`?
NADH coupling: 6%; Fluor 339 460: 3.7*; PMK inhibit: 0; Spn MK inh: 11; A340 absorber: 1.1

How did COc1cccc(N2CCN(C3CC(=O)N(c4ccc(C)c(Cl)c4)C3=O)CC2)c1 (centres undefined) do in these assays?
Spn DPM-DC inh: inactive; NADH coupling: 18%; Fluor 339 460: 1; PMK inhibit: 11; Spn MK inh: 40*; A340 absorber: 1

What do the screens show for `CC1CCN(C(=O)CSc2nnc(CN3CCOCC3)n2-c2ccccc2)CC1`?
Spn DPM-DC inh: inactive; NADH coupling: 5%; Fluor 339 460: 1.1; PMK inhibit: 0; Spn MK inh: 16; A340 absorber: 1.1

What do the screens show for `Cc1ccc(S(=O)(=O)c2nc(S(C)(=O)=O)sc2NCC2CCCO2)cc1` (centres undefined)?
NADH coupling: 4%; Fluor 339 460: 2.1*; PMK inhibit: 0; Spn MK inh: 7; A340 absorber: 1.1

Results for Cc1ccc2[nH]c(=O)c3cc(C(=O)NCCN4CCN(C)CC4)sc3c2c1 ?
NADH coupling: 5%; Fluor 339 460: 2.4*; PMK inhibit: 21; Spn MK inh: 7; A340 absorber: 1

How did Cc1ccc2[nH]c(=O)c(CN(Cc3cccs3)Cc3nnnn3Cc3ccccc3)cc2c1 do in these assays?
Spn DPM-DC inh: inactive; NADH coupling: 6%; Fluor 339 460: 1.2; PMK inhibit: 11; Spn MK inh: 8; A340 absorber: 1

Results for CCc1ccccc1NC(=O)CSc1nnc(-c2ccco2)n1N ?
Spn DPM-DC inh: inactive; NADH coupling: 4%; Fluor 339 460: 1.3; PMK inhibit: 8; Spn MK inh: 4; A340 absorber: 1

Results for COC(=O)C1=C(N)OC2=C(C(=O)CC(C)(C)C2)C1c1cccs1 (centres undefined) ?
Spn DPM-DC inh: inactive; NADH coupling: 1%; Fluor 339 460: 1.1; PMK inhibit: 0; Spn MK inh: 4; A340 absorber: 1.1

How did COc1ccc(N(Cc2cc3ccc(C)cc3[nH]c2=O)C(C)=O)cc1 do in these assays?
Spn DPM-DC inh: inactive; NADH coupling: 7%; Fluor 339 460: 1.2; PMK inhibit: 12; Spn MK inh: 4; A340 absorber: 1.1

What do the screens show for `CCC1Oc2ccc(C)cc2N(CC(=O)NCCN2CCCCCC2)C1=O` (centres undefined)?
Spn DPM-DC inh: inactive; NADH coupling: 8%; Fluor 339 460: 1.1; PMK inhibit: 25*; Spn MK inh: 0; A340 absorber: 1

Results for COc1ccc(S(=O)(=O)NCC(=O)N(CC(=O)NCC2CCCO2)c2ccccc2C)cc1 (centres undefined) ?
Spn DPM-DC inh: inactive; NADH coupling: 4%; Fluor 339 460: 1.1; PMK inhibit: 18; Spn MK inh: 8; A340 absorber: 0.96

What do the screens show for `CCCN1C2=NCCN2c2cc(C)c(C)cc21`?
Spn DPM-DC inh: inactive; NADH coupling: 3%; Fluor 339 460: 1.1; PMK inhibit: 7; Spn MK inh: 2; A340 absorber: 1

How did CCOCCCn1c(=N)c(C(=O)NCc2ccc3c(c2)OCO3)cc2c(=O)n3cccc(C)c3nc21 do in these assays?
Spn DPM-DC inh: inactive; NADH coupling: 17%; Fluor 339 460: 2.7*; PMK inhibit: 10; Spn MK inh: 12; A340 absorber: 1.1

How did COc1ccccc1C1C(C(=O)c2cc3ccccc3o2)=C(O)C(=O)N1CCN1CCOCC1 (centres undefined) do in these assays?
Spn DPM-DC inh: inactive; NADH coupling: 6%; Fluor 339 460: 1.1; PMK inhibit: 6; Spn MK inh: 12; A340 absorber: 1.1

What do the screens show for `CCOc1ccc(S(=O)(=O)Nc2nc3ccccc3nc2N2CCN(C)CC2)cc1`?
Spn DPM-DC inh: inactive; NADH coupling: 12%; Fluor 339 460: 1.7; PMK inhibit: 4; Spn MK inh: 9; A340 absorber: 1.1

What do the screens show for `N#Cc1nc(-c2ccc(OCc3ccc(Cl)cc3)cc2)oc1NCCCn1ccnc1`?
Spn DPM-DC inh: inactive; NADH coupling: 2%; Fluor 339 460: 1.6; PMK inhibit: 4; Spn MK inh: 1; A340 absorber: 1.1

Bioassay records from PubChem BioAssay.
